Reference: PubChem BioAssay AID602254 (Broad Institute, 2012)
Hit rate of the full screen: of about 1,000 compounds, fewer than 10 were called active.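 Rule for the calls: active = fitted half-maximal concentration no higher than twice the top valid tested dose, with signal falling; inconclusive = flat curve with 30 to 70% inhibition, or poor fit; inactive = the rest.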 These entries were drawn from the full list. Potency and affinity values are given separately.

Molecular target: Golgi-associated PDZ and coiled-coil motif-containing protein (Homo sapiens) (UniProt Q9HD26)
Test: CAL PDZ domain peptide-binding inhibitors, dose response, biochemical, fluorescence polarization, untagged CAL PDZ, cherry-pick, set 2 (AID 602254);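 note: 0% = DMSO neutral control and -100% = unlabeled peptide PRC23 positive control; more negative means stronger blocking of peptide binding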
Details: Purified CAL PDZ, TMR peptide fluorescence polarization; series mostly up to 60 µM; activity change, negative = inhibition: at the top concentration

SMILES	activity change, negative = inhibition
CC(C)(C)c1cc(C(=O)NNc2cccc(Cl)c2)n(Cc2ccccc2)n1	-0.821% (inactive)
O=C(NCc1ccc(F)cc1)c1c2c(nc3ccccc13)CCN(Cc1ccccc1)C2	-1.25% (inactive)
CC(C)CC1NC(=O)N(CC(=O)N(C)C2CCCCC2)C1=O (stereo unspecified)	-0.87% (inactive)
N#Cc1c(N)c(C#N)c(-c2ccc(O)cc2)c2c1CCCC2	-0.315% (inactive)
Cc1cccc(C)c1NC(=S)NC(C)(C)CO	1.29% (inactive)
CC(C)(C)OC(=O)n1cc(C(=O)c2ccccc2O)cn1	1.29% (inactive)
Cc1cc(Nc2ccccc2Cl)nc(-c2ccccc2O)n1	1.86% (inactive)
CN(C)CCCNC(=S)Nc1ccc(Oc2ccccc2)cc1	-9.71% (inactive)
COC(=O)c1ccc(NC(=S)Nc2cccc(C)n2)cc1	-2.33% (inactive)
Cc1cc(C)nc(NCC(O)CNc2ccccc2C)n1 (stereo unspecified)	2.94% (inactive)
Cc1ccc(Cl)c(NC(=O)COC(=O)C2CCC2)c1Cl	-2.31% (inactive)
COC(=O)c1cc2ccsc2n1Cc1cccc(F)c1	1.78% (inactive)
O=S(=O)(NC1CCCC1)c1ccc(-n2cnnn2)cc1	0.658% (inactive)
COc1ccc(Cl)cc1C(=O)NNC(=O)CNC(=O)c1ccc(C)s1	-0.888% (inactive)
COc1ccc(CCNS(=O)(=O)c2ccc(-n3cnnn3)c(OC)c2)cc1OC	1.4% (inactive)
COc1ccccc1C(=O)NC(CCSC)C(=O)NC1CC1 (stereo unspecified)	4.47% (inactive)
COc1ccc(OCCSc2nnc(C(C)NC(=O)c3ccccc3F)n2C)cc1 (stereo unspecified)	-3.42% (inactive)
CCSc1nnc(NC(=O)CCNC(=O)c2ccccc2Cl)s1	-1.72% (inactive)
COc1ccc(NC(=O)Nc2nnc(C(C)(C)C)s2)cc1	-1.28% (inactive)
O=C(CNC(=O)CNC(=O)c1ccc(Cl)cc1Cl)NCc1cccc(Cl)c1	-0.331% (inactive)
O=C(O)CC(CNC(=O)C1CCCN1C(=O)OCc1ccccc1)c1ccccc1 (stereo unspecified)	-2.42% (inactive)
CC(=O)c1cc(Cl)ccc1OCC(=O)Nc1cccc(S(=O)(=O)N2CCCC2)c1	6.73% (inactive)
O=C(COc1ccc2c(c1)OCO2)Nc1nccs1	1.01% (inactive)
COC(=O)c1ccc(CN2C(=O)c3ccccc3S2(=O)=O)cc1	-0.049% (inactive)
CCc1nnc(NC(=O)c2cc(S(=O)(=O)N3CCCCC3)ccc2C)s1	1.84% (inactive)
COC(=O)c1cc(S(=O)(=O)N2CCCC(C)C2)c[nH]1 (stereo unspecified)	1.02% (inactive)
